This is one part of a sample in which hits are shown more often than they occur.
Tgondii IFNg – blocks Toxoplasma gondii growth in the presence of IFN-gamma | Toxoplasma gondii growth in IFN-gamma-treated host cells; hits give low values | hit rate 3.8% among 69,000 | AID 1259416 | activity change, negative = inhibition, % (concentration not given with the values); in the data active = activity change below about -70%, passing the limit was not always enough;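 also: host cells are HeLa cells infected with Toxoplasma gondii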
Numbers without * were called inactive; i = inactive; ! = not confirmed by another sample.

SMILES	Tgondii IFNg
C=CC[C@@H]1CC=C[C@@H](C)N1C(=O)CCN1CCCO1	25.7
COc1ccccc1C(=O)Nc1ccc(-c2nc(-c3cc(C)ccc3C)co2)cc1	-50.6
COc1ccc(-c2nc(CCNC(=O)c3cccs3)cs2)cc1OC	i
CN1CCN(c2ccc(OC(F)(F)F)c(Nc3ncc4c(n3)-c3c(c(C(N)=O)nn3CCO)CC4)c2)CC1	-80.8*
Cc1c(C)c(C)c(CSCc2n[nH]c(=S)n2-c2ccc(F)cc2)c(C)c1C	-86.4*
COc1ccc([C@@H]2CC(=O)c3c(O)cc(O)cc3O2)cc1O	-76.9*!
Cn1nc(-c2cccc(F)c2)c2c1C[C@H]1CN(C(=O)C3(C)CC3)C[C@H]21	0.9
CNC(=O)c1nn(C)c2c1C(C)(C)Cc1cnc(Nc3ccc(N4CCN(C)CC4)cc3)nc1-2	-58.1
CC(=O)O[C@@H]1C[C@H]2C(C)(C)C(=O)C=C[C@]2(C)[C@H]2CC[C@@]3(C)[C@H](c4ccoc4)OC(=O)[C@H]4O[C@]43[C@@]21C	52.3
O=C(c1nccs1)c1cccnc1N1C[C@@H]2C3CCC(CC3)[C@@H]2C1	-15.0
CC1CCN(S(=O)(=O)c2ccc3c(c2)CCC(=O)N3CC(=O)Nc2ccc(F)cc2)CC1	-24.4
CC(C)CN1C(=O)CCc2cc(NS(=O)(=O)c3ccccc3)ccc21	-50.2
COc1ccc(C(=O)c2sc3nc(C)cc(C(F)(F)F)c3c2N)cc1OC	-7.7
CCOC(=O)c1nc(Nc2ccc(OC)c(Cl)c2)c2ccccc2n1	-76.9*
O=c1cc(Nc2cccc(C(F)(F)F)c2)nc[nH]1	-102.8*
CCCNC(=O)N(C)C[C@H]1Oc2cc(C#C[C@H](C)O)ccc2S(=O)(=O)N([C@@H](C)CO)C[C@H]1C	102.4
CCCc1cc(-c2cc(NC3CCNCC3)nc3[nH]ccc23)nc(C)n1	-80.4*
Cc1ccc(S(=O)(=O)N2CCC(N3CCCC3)CC2C(=O)O)cc1 (stereo not drawn)	2.6
CCC(CC)C(=O)Nc1nnc(SCCOC)s1	-4.7
COCC#Cc1ccc2c(c1)O[C@@H](CN(C)C(=O)C1CCOCC1)[C@H](C)CN([C@@H](C)CO)S2(=O)=O	-12.0
CCCCC[C@H](CC(=O)NO)C(=O)N[C@H](C(=O)N1CCC[C@H]1CO)C(C)C	-77.3*
CCn1cc2c(n1)CN(C(=O)CN(C)C)CC2COC (stereo not drawn)	-30.2
Cc1ccc(S(=O)(=O)Nc2ccc3c(c2)CCC(=O)N3CC(C)C)cc1	31.4
CC1(C)C(=O)NC(=O)N1CC(=O)N1CC(c2cccnc2)C1	0.9
COc1ccc(S(=O)(=O)Nc2cncc(C(=O)NCc3cccnc3)c2)cc1	22.9
SMILES	Tgondii IFNg
O=C(c1ccccn1)N1CC[C@H]2OCC[C@@]2(COc2ccccn2)C1	-1.1
COc1cc2c(cc1C1CC(=O)Nc3[nH]ncc31)CCC2 (stereo not drawn)	4.0
Fc1ccc(CNc2nc(-c3nnc(-c4ccccc4)o3)nc3ccccc23)cc1	22.5
O=C(c1ccccc1)c1ccccc1C(=O)c1ccccc1	-9.9
CNC(=O)c1cc(=O)n(CC(=O)Nc2sc3c(c2C(=O)OC)CCC3)c2ccccc12	-9.8
CCOc1ccc(-c2nc3c(s2)CN(C(=O)Nc2ccc(C)cc2C)CC3)cc1	98.1
COc1ccccc1C(=O)NCCc1csc(-c2ccc(F)cc2)n1	-93.1*
Fc1ccc(N2CCN(c3nc(-c4ccc(Cl)cc4)nc4ccccc34)CC2)cc1	31.7
Cc1nc(C(=O)N2CCCC3(CCNC3=O)CC2)cs1 (stereo not drawn)	58.2
COc1ccc(-c2[nH]ncc2CN2CCC3(CC2)C(=O)N(C(C)C)C(=O)N3CCC(C)C)cc1	-5.8
CC1CCN(C(=O)c2nc(-c3cccc(F)c3)n3c2CCCCC3)CC1	-58.8
COc1ccc(-c2nc(N3CCC(c4ccccc4)C3)c3ccccc3n2)cc1 (stereo not drawn)	-19.0
COc1ccc(-c2nc3c(s2)CN(S(=O)(=O)c2cc(F)ccc2C)CC3)cc1OC	-67.5
COc1cccc(CN2CC[C@H]3[C@@H](CO[C@H]3CC(=O)NC3CC3)C2)c1	-16.5
COc1ncc(-c2nccn2CCc2nc(C)cc(C(F)(F)F)n2)cn1	0.6
Cc1ccc(S(=O)(=O)Nc2ccc3c(c2)C(=O)N([C@@H](C)CO)C[C@H](C)[C@@H](CN(C)S(=O)(=O)c2cccs2)OCCCC[C@H](C)O3)cc1	-99.2*
CC(=O)C1(O)Cc2c(O)c3c(c(O)c2C(OC2CC(N)C(O)C(C)O2)C1)C(=O)c1c(O)cccc1C3=O (stereo not drawn)	-79.0*
Fc1cnc(N2CCO[C@@H]3[C@H]2CC[C@H]3Oc2ncccc2F)nc1	-68.0
O=C(NCCc1csc(-c2ccc(F)cc2)n1)c1ccccc1F	-69.7
CN1CCC2(CN(C(=O)c3ccc4c(c3)OCO4)C2)OCC1C(=O)O (stereo not drawn)	-36.0
CCc1c(C)sc2c1CCN(Cc1nc(-c3ccc(OC)c(OC)c3)oc1C)C2c1ccccc1 (stereo not drawn)	-45.9
C[C@H](CO)N1C[C@H](C)[C@H](CN(C)C(=O)C2CCCCC2)OCCCC[C@H](C)Oc2ccc(NS(=O)(=O)c3ccccc3)cc2C1=O	-102.2*
O=C(c1ccccc1F)N1CCc2c([nH]c3ccccc23)C1c1ccccc1 (stereo not drawn)	38.8
Cc1nnsc1-c1noc(CS(=O)(=O)c2ccc(Cl)cc2)n1	40.2
COc1ccc(Br)cc1-c1nc(Cn2nnc(C(=O)Nc3c(C)cccc3C)c2C)c(C)o1	-37.6
SMILES	Tgondii IFNg
Cc1ccc(Cl)cc1NC(=O)C(=O)NCCc1csc(-c2cccc(F)c2)n1	-64.3
Clc1cccc(Cl)c1/C=C/c1ccn[nH]1	-88.8*
Cc1ccccc1C1(O)CCN(C(=O)c2cnn3ccn(C)c23)C1 (stereo not drawn)	2.7
Cn1cc(S(=O)(=O)NCCCOc2ccccc2F)c(=O)n(C)c1=O	3.6
COc1ccc(-c2nc(C)c(CCNC(=O)C(=O)Nc3ccc([N+](=O)[O-])cc3)s2)cc1OC	54.6
COc1cccc(NC(=O)Nc2ccc3c(c2)C(=O)N(C)C[C@@H](OC)[C@@H](C)CN[C@@H](C)CO3)c1	-66.6
O=C(NCCc1csc(C2CCN(C(=O)c3ccccc3)CC2)n1)C1CCC1	17.8
O=C(CCc1cccnc1)N1Cc2cnn(CCO)c2C1	9.3
Cc1cc2nc(CCNC(=O)c3cnc(-c4ccc(Cl)cc4)nc3)[nH]c2cc1C	-94.8*
Cc1noc(C)c1NC(=O)Nc1ccc2c(c1)C(=O)N([C@H](C)CO)C[C@H](C)[C@H](CN(C)S(=O)(=O)c1cccs1)OCCCC[C@H](C)O2	261.9
CC(C)CN1C(=O)CCc2cc(NS(=O)(=O)c3ccccc3Cl)ccc21	9.0
CSc1ccc(-c2noc(-c3c(O)c4ccccc4[nH]c3=O)n2)cc1	32.6
Cc1nc(-c2ccc(F)cc2)sc1CCNC(=O)c1ccccc1F	-36.5
CCN1C(=O)CCc2cc(NC(=O)c3ccc4c(c3)OCO4)ccc21	-86.7*
CCCCc1c(-c2ccccc2)ncn1C(C)Cc1cnccn1 (stereo not drawn)	-0.8
CCN1CC(C(=O)Nc2ccc(Cn3cncn3)cc2)CC1=O (stereo not drawn)	-5.8
CC(C)NC(=O)N1Cc2nccn2CC(CN(C)C(C)C)C1 (stereo not drawn)	5.6
NCC1Cc2c(ccc3cc(-c4ccncc4)ccc23)O1 (stereo not drawn)	-85.6*
Cn1ccc(C(=O)N2CCC(c3ccnc4nccn34)C2)n1 (stereo not drawn)	10.1
N/C(Cc1ccc(Cl)cc1Cl)=N\OC(=O)c1ccc(Br)o1	-85.8*
Cc1nnc(Sc2nc(Sc3nnc(C)s3)nc(N3CCCCC3)n2)s1	-84.2*
O=C(Nc1ccc(OC(F)(F)F)cc1)c1cscc1Sc1ccc(Cl)cc1	-52.5
CCc1ccc(NC(=O)N2CCC3(CC2)OC(C(=O)NCC(C)C)Cn2ccnc23)cc1 (stereo not drawn)	60.3
CN1Cc2ccccc2C2(CCN(Cc3cnn(C)c3)CC2)C1	5.0
CCCCS(=O)(=O)N1CCC2(CC1)CC(CC(=O)N1CCCC1)c1ccccc12 (stereo not drawn)	-55.2
O=C(NCCCc1nc2ccc(F)cc2[nH]1)[C@@H]1C[C@@H]2C=C[C@H]1C2	-3.8
Cc1cccc(-c2nnc(-c3nc(Nc4ccc(F)cc4)c4ccccc4n3)o2)c1	72.9
CCOCc1noc2c1CN(Cc1nccn1C)CC2	2.6
Cc1ccc(S(=O)(=O)Nc2ccc3c(c2)CCC(=O)N3CC(C)C)cc1Cl	-93.1*
Cc1noc(C)c1S(=O)(=O)N1CCCC1c1cccc(Nc2cnccn2)n1 (stereo not drawn)	29.0
